Assay results as given in PubChem BioAssay.

Experiment: probe aXIP binding to arrayed compounds – biochemical, NeuroSMM set, 635/667 nm fluorescence, primary screen (AID 1119);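 note: probe is the protein aXip251-270 applied at 1 µg/mL to compound-printed slides; binding of probe to printed compounds measured as 667 nm fluorescence plus signal to noise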
Settings: small-molecule microarray, higher = more signal, called active from +8 up or from −8 down

Composite Z-score, inactive:
CC(CO)N1C(=O)[C@@H]2[C@H]3C(=O)OCC=C[C@H]3OC23C=CCN(C(C)(C)C)C(=O)[C@@H]13 (stereo partly specified) 1.03
[N-]=[N+]=Nc1ccccc1[C@@H]1OC(c2ccc(OCCCO)cc2)=N[C@]1(Cc1ccccc1)C(=O)NCC(O)CO (stereo partly specified) 0.66
CC1CC/C=C\[C@H]2OC34C=CCN(c5ccc(Cl)cc5)C(=O)[C@H]3N(CCCCCO)C(=O)[C@]4(C)C2C(=O)O1 (stereo partly specified) -0.0503
C=CCC(OC(C)=O)[C@@H]1[C@@H](N(Cc2cccc3ccccc23)C(=O)c2cccc3ccccc23)c2cc(OCCCO)ccc2N1C(=O)c1ccc(-c2ccccc2)cc1 (stereo partly specified) -0.0014
CN1C(=O)C2C=CC(C(O)c3ccccn3)N(N(c3ccccc3)c3ccccc3)C2C1=O (stereo unspecified) 1.31
CC(C)(C)N1CC=CC23O[C@@H]4C=CCCOC(=O)C4[C@H]2C(=O)N(CCO)[C@@H]3C1=O (stereo partly specified) -0.391
Cc1ccc(S[C@]2(C(=O)NCCCN(C)C)CC(=O)N(C3CCCCC3)[C@@H]2c2ccc(CO)cc2)cc1 0.0469
CCOc1cc(C(O)C2C=CC3C(=O)N(c4ccccc4)C(=O)C3N2Nc2ccc(C#N)cc2)ccc1O (stereo unspecified) 0.793
COCCOC(=O)N1C(=O)[C@@]2(c3cc(C#Cc4ccc(OC)cc4)ccc31)[C@H](C(=O)Nc1nc3ccccc3s1)[C@H]1C(=O)O[C@H](c3ccccc3)[C@H](c3ccccc3)N1[C@@H]2c1ccc(OCCO)cc1 0.308
O=C1O[C@H](c2ccccc2)[C@H](c2ccccc2)N2[C@H]1[C@@H](C(=O)NC[C@H](O)c1ccccc1)[C@]1(C(=O)Nc3ccc(C#CCCO)cc31)[C@H]2c1ccc(OCCO)cc1 0.182
CCC(CC)C(O)C1C=CC2C(=O)N(c3ccccc3)C(=O)C2N1Nc1ccc(C(C)C)cc1 (stereo unspecified) 0.15
C=CCC(OC(C)=O)[C@@H]1[C@@H](N(Cc2cccc3ccccc23)C(=O)Cc2ccc(OC)cc2)c2cc(OCCCO)ccc2N1C(=O)c1ccc2ccccc2n1 (stereo partly specified) 0.397
C=C(C)c1cc2c(c(CCCCCC)n1)[Si](C(C)C)(C(C)C)OC2 -0.335
COCCOC(=O)N1C(=O)[C@@]2(c3cc(C#CC4=CCCCC4)ccc31)[C@H](c1ccccc1OCCO)N1[C@H](c3ccccc3)[C@H](c3ccccc3)OC(=O)[C@H]1[C@@H]2C(=O)Nc1nc2ccccc2s1 -0.243
O=C1NC(=O)C2C1C=CC(C(O)c1cccc3ccccc13)N2Nc1ccc(Cl)cc1Cl (stereo unspecified) -0.288
CN(C)C(=O)[C@@]1(Cc2ccccc2CN=[N+]=[N-])N=C(c2ccc(OCCCO)cc2)O[C@H]1c1ccccc1CN=[N+]=[N-] 0.608
